The values below come from PubChem BioAssay (NCI).

Among the test systems are SR leukemia; RPMI-8226 leukemia; OVCAR-8 ovarian; OVCAR-5 ovarian; OVCAR-4 ovarian; SK-OV-3 ovarian; IGROV1 ovarian; OVCAR-3 ovarian; HS 578T breast; NCI/ADR-RES ovarian; T-47D breast; BT-549 breast; MDA-MB-435 melanoma; SW-620 colon; MCF7 breast; HCT-116 colon; HCC-2998 colon; KM12 colon.
Holding throughout (test): NCI-60 one-dose screen, 48 h (100 = growth as untreated, 0 = no growth, -100 = all killed)
Common to all, as to conditions: 10 µM unless noted

Structures are written as SMILES. The panel holds about 83,000 compounds, 20% with a hit somewhere; the sample as a whole holds those more often.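 The test compound was applied at a single concentration to cells in 96-well plates for 48 hours, and percent growth was recorded.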 Unmarked numbers belong to inactive results. Activity calls are given as the source filed them. The calls were made as follows: active = growth percent below 10; inactive = the rest.

Take `C#CC#CC#CC#CC#CC#CC#CC#CC[C@H]1OC[C@H](COC(=O)O[C@@H](C(=O)O[C@H]2C[C@@]3(O)[C@@H](OC(=O)c4ccccc4)[C@@H]4[C@]5(OC(C)=O)CO[C@@H]5C[C@H](O)[C@@]4(C)C(=O)[C@H](OC(C)=O)C(=C2C)C3(C)C)[C@@H](NC(=O)c2ccccc2)c2ccccc2)O1`: the growth in the experiment on SR leukemia was 25.8%; in the experiment with RPMI-8226 leukemia, 16%; in the experiment on OVCAR-8 ovarian, 52.7%; with OVCAR-5 ovarian, 38.4%; in the experiment on OVCAR-4 ovarian it was 60.7%; in the experiment on SK-OV-3 ovarian, 66.2%. Moreover, the growth was 48.1% with IGROV1 ovarian; 15.7% in the experiment with OVCAR-3 ovarian; 43.7% with HS 578T breast; 106% in the experiment with NCI/ADR-RES ovarian; 40.6% with T-47D breast; 53.2% in the experiment with BT-549 breast. Moreover, the growth in the experiment with MDA-MB-435 melanoma is -57.8% (active); in the experiment with SW-620 colon it was 38%; with MCF7 breast, 24.4%; in the experiment on HCT-116 colon, 15.5%; in the experiment with HCC-2998 colon, 38.2%; in the experiment on KM12 colon, 18%.

Turning to `Cc1cc(C)c(-c2c(O)c(Br)c(-c3c(C)cc(C)c(Br)c3C)c(O)c2Br)c(C)c1Br`, the growth in the experiment on SR leukemia was 18.5%; in the experiment with RPMI-8226 leukemia it was 26.3%; with OVCAR-8 ovarian it was 2.91% (active); in the experiment with OVCAR-5 ovarian it was 64.9%; in the experiment on OVCAR-4 ovarian, 23.7%; in the experiment on SK-OV-3 ovarian, 46.7%. In addition, the growth in the experiment with IGROV1 ovarian was -29.9% (active); with OVCAR-3 ovarian, -24.1% (active); with HS 578T breast, 41.5%; in the experiment on NCI/ADR-RES ovarian it was 44.1%; with T-47D breast, -19.4% (active); in the experiment on BT-549 breast it was 22.2%. The growth in the experiment with MDA-MB-435 melanoma was 13.1%; with SW-620 colon, 3.38% (active); in the experiment on MCF7 breast it was 6.48% (active); with HCT-116 colon, 9.25% (active); in the experiment on HCC-2998 colon, 37.3%; in the experiment with KM12 colon, 12.2%.

For `CN(CCC#N)c1ccc(/C=C2\NC(=O)NC2=O)cc1`, the growth in the experiment with SR leukemia was 102%; in the experiment with RPMI-8226 leukemia, 110%; with OVCAR-8 ovarian, 111%; in the experiment with OVCAR-5 ovarian, 98.7%; in the experiment on OVCAR-4 ovarian it was 102%; in the experiment on SK-OV-3 ovarian it was 105%. Also, the growth in the experiment on IGROV1 ovarian was 105%; in the experiment on OVCAR-3 ovarian, 121%; in the experiment on HS 578T breast it was 88.8%; in the experiment on NCI/ADR-RES ovarian, 93.2%; with T-47D breast it was 112%; with BT-549 breast it was 51.4%. The growth was 93.1% in the experiment on MDA-MB-435 melanoma; 99.8% with SW-620 colon; 102% in the experiment on MCF7 breast; 91.2% in the experiment on HCT-116 colon; 96.7% with HCC-2998 colon; 101% in the experiment with KM12 colon.

With `O=C1NC(=O)c2c1c1c3ccccc3[nH]c1c1oc3ccc(F)cc3c21`, the growth in the experiment with SR leukemia is 31.5%; in the experiment with RPMI-8226 leukemia, 74.5%; in the experiment with OVCAR-8 ovarian it was 91.6%; in the experiment on OVCAR-5 ovarian, 84.1%; in the experiment on OVCAR-4 ovarian, 57.8%; in the experiment with SK-OV-3 ovarian it was 84%. In addition, the growth in the experiment with IGROV1 ovarian was 21.1%; in the experiment on OVCAR-3 ovarian it was 83.1%; with HS 578T breast, 82.2%; with NCI/ADR-RES ovarian, 79.1%; with T-47D breast, 24.4%; in the experiment with BT-549 breast, 71%. The growth in the experiment with MDA-MB-435 melanoma was 76%; with SW-620 colon, 64.6%; with MCF7 breast it was 34%; in the experiment on HCT-116 colon, 69%; in the experiment on HCC-2998 colon it was 65.6%; in the experiment on KM12 colon, 45.9%.

Consider `COc1cc(-c2nc(SCCC(C)C)nc(N3CCOCC3)c2C#N)cc(OC)c1OC`, for which the growth is -10.1% (active) in the experiment with SR leukemia; 90.3% with RPMI-8226 leukemia; 43.1% in the experiment with OVCAR-8 ovarian; 102% in the experiment on OVCAR-5 ovarian; -25.2% (active) with OVCAR-4 ovarian; 88.6% in the experiment on SK-OV-3 ovarian. Also, the growth with IGROV1 ovarian is 79.6%; with OVCAR-3 ovarian, -33.3% (active); with HS 578T breast, 76.7%; with NCI/ADR-RES ovarian, 79%; with T-47D breast it was 13.9%; with BT-549 breast, 79.9%. In addition, the growth with MDA-MB-435 melanoma was 85.6%; with SW-620 colon, 27.7%; with MCF7 breast it was 58.9%; with HCT-116 colon, 5.13% (active); with HCC-2998 colon, 91.7%; in the experiment with KM12 colon, 38%.

As to `CC(C)c1ccc(NC(=O)Nc2ccc(NC(=O)c3ccccc3N)cc2)cc1`, the growth was 17.9% in the experiment with SR leukemia; -0.137% (active) in the experiment on RPMI-8226 leukemia; 61.5% in the experiment with OVCAR-8 ovarian; 60.5% with OVCAR-5 ovarian; 59.4% in the experiment on OVCAR-4 ovarian; 46.8% with SK-OV-3 ovarian. Also, the growth is 72.6% in the experiment on IGROV1 ovarian; 49% in the experiment on OVCAR-3 ovarian; -3.9% (active) in the experiment on HS 578T breast; 89.5% with NCI/ADR-RES ovarian; 38.2% in the experiment on T-47D breast; 77% in the experiment on BT-549 breast. The growth with MDA-MB-435 melanoma was 46.5%; in the experiment with SW-620 colon it was 54.1%; in the experiment with MCF7 breast, 31.6%; in the experiment on HCT-116 colon, 51.8%; in the experiment on HCC-2998 colon it was 23.5%; in the experiment on KM12 colon, 29.8%.

As to `C#Cc1cccc(Nc2nc3ccc([N+](=O)[O-])cc3nc2Nc2cccc(C#C)c2)c1`, the growth was -22.1% (active) in the experiment on SR leukemia; -21.7% (active) in the experiment on RPMI-8226 leukemia; -23.3% (active) in the experiment with OVCAR-8 ovarian; -17.6% (active) in the experiment with OVCAR-5 ovarian; -43.7% (active) in the experiment with OVCAR-4 ovarian; -84.9% (active) with SK-OV-3 ovarian. In addition, the growth in the experiment on IGROV1 ovarian is -29% (active); in the experiment on OVCAR-3 ovarian, -67.4% (active); in the experiment on HS 578T breast, -19.1% (active); in the experiment on NCI/ADR-RES ovarian it was -9.97% (active); in the experiment on T-47D breast, -36.1% (active); in the experiment with BT-549 breast it was -59.3% (active). The growth is -78% (active) with MDA-MB-435 melanoma; -64.2% (active) in the experiment with SW-620 colon; -12.6% (active) with MCF7 breast; -94.7% (active) in the experiment with HCT-116 colon; -80.8% (active) with HCC-2998 colon; -77.9% (active) in the experiment with KM12 colon.

With `COc1cc(C(=O)c2c(-c3ccccc3)oc3c(OC)cccc23)cc(OC)c1O`, the growth in the experiment with SR leukemia is 11.1%; in the experiment with RPMI-8226 leukemia it was 23.9%; in the experiment with OVCAR-8 ovarian it was 20.4%; in the experiment with OVCAR-5 ovarian, 45.7%; in the experiment on OVCAR-4 ovarian, 42.1%; with SK-OV-3 ovarian it was 45.1%. Moreover, the growth in the experiment on IGROV1 ovarian was 18.8%; in the experiment on OVCAR-3 ovarian it was 0.78% (active); with HS 578T breast, 4.85% (active); in the experiment with NCI/ADR-RES ovarian, 10.5%; in the experiment on T-47D breast, 44%; with BT-549 breast it was 11.7%. Further, the growth was -30.4% (active) in the experiment on MDA-MB-435 melanoma; 22.7% in the experiment on SW-620 colon; 14.1% in the experiment with MCF7 breast; 10.2% in the experiment on HCT-116 colon; -3.66% (active) with HCC-2998 colon; 16.6% with KM12 colon.
